The source of these data is PubChem BioAssay (Tox21).

A short description of assay [1]: qHTS assay to identify small molecule antagonists of the retinoid-related orphan receptor gamma (ROR-gamma) signaling pathway - cell viability counter screen (AID 1159520; active = well fitted curve in the direction sought with a large enough effect in the repeat runs; an effect the other way counts as inactive or inconclusive; note: nearly all actives have a fitted effect of over 50% in size; note: potency is the fitted concentration of half-maximal effect). As to conditions: Tet-on RORgamma CHO cells viability, ATP luminescence, 16 h; series mostly up to 92.4 µM. The procedure, abridged: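 Tet-on ROR gamma CHO cells (1,000/well) were plated 4 hr, given compounds in DMSO for 2 hr at 37 C, then induced with 1 uM final doxycycline for 16 hr. Viability was read as ATP by CellTiter-Glo luminescence after 30 min.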

Assay [2] has as its target Nuclear receptor ROR-gamma (Homo sapiens) (UniProt P51449). Description: qHTS assay to identify small molecule antagonists of the retinoid-related orphan receptor gamma (ROR-gamma) signaling pathway (AID 1159521; active = well fitted curve in the direction sought with a large enough effect in the repeat runs; an effect the other way counts as inactive or inconclusive; note: nearly all actives have a fitted effect of over 50% in size; note: potency is the fitted concentration of half-maximal effect). As to conditions: Tet-on RORgamma CHO cells, RORE-luciferase, 16 h; series mostly up to 92.4 µM. The procedure, abridged:
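Readout: ONE-Glo luciferase luminescence, 30 min at room temperature. System: Tet-on RORγ CHO, RORE-LUC. Sequence: compound 2 h, doxycycline 1 uM final, 16 h at 37 C.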
In general terms: qHTS replaces the single test concentration by a dilution series.

Assay [3] is described as follows: qHTS assay to identify small molecule agonists of the AP-1 signaling pathway - cell viability counter screen (AID 1159525). Note: nearly all actives have a fitted effect of over 55% in size. As to conditions: ME-180 AP-1-bla cells viability, ATP luminescence, 5 h; series mostly up to 76.8 µM. A digest of the protocol: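 Each titration point was normalised to DMSO and tetra n-octyl ammonium bromide controls. The read was Cell Titer Glo luminescence after 30 min at RT, following 5 h compound exposure of ME-180 AP-1-bla cells at 37 °C.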

Assay [4] in a line: qHTS assay to identify small molecule agonists of the AP-1 signaling pathway (AID 1159526). Note: potency is the fitted concentration of half-maximal effect. As to conditions: ME-180 (cervical carcinoma) AP-1-bla reporter, beta-lactamase FRET ratio, 5 h; series mostly up to 76.8 µM.
Assay [5] addresses Retinoic acid receptor RXR-alpha (Homo sapiens) (UniProt P19793). Description: qHTS assay to identify small molecule agonists of the RXR signaling pathway (AID 1159527). Note: nearly all actives have a fitted effect of over 35% in size. As to conditions: HEK293T RXRa-UAS-bla, beta-lactamase ratio, 16 h; series mostly up to 76.8 µM. The procedure, abridged:
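Reporter activation is measured as beta-lactamase activity via FRET substrate cleavage (emission 460/530 nm) in HEK 293T cells expressing an RXR-alpha-driven bla construct, following 16 hr compound exposure at 37 C.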

Assay [6] in a line: qHTS assay to identify small molecule agonists of the peroxisome proliferator-activated receptor delta (PPARd) signaling pathway - cell viability counter screen (AID 743211; active = well fitted curve in the direction sought with a large enough effect in the repeat runs; an effect the other way counts as inactive or inconclusive; note: potency is the fitted concentration of half-maximal effect; nearly all actives have a fitted effect of over 55% in size). Conditions: PPARd-bla HEK293H viability, CellTiter-Glo luminescence, 17 h; series mostly up to 62.6 µM. The procedure, abridged:
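Multiplexed format: after the 2 h room-temperature LiveBLAzer B/G FRET step, CellTiter-Glo was added to the same wells. Luminescence after 30 min gave cell viability; compound exposure was 17 h at 37C.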

A short description of assay [7]: qHTS assay to identify small molecule antagonists of the peroxisome proliferator-activated receptor delta (PPARd) signaling pathway - cell viability counter screen (AID 743213; active = well fitted curve in the direction sought with a large enough effect in the repeat runs; an effect the other way counts as inactive or inconclusive; note: potency is the fitted concentration of half-maximal effect; nearly all actives have a fitted effect of over 50% in size). Conditions: PPARd-bla HEK293H viability, CellTiter-Glo luminescence, 17 h; series mostly up to 62 µM. The procedure, abridged: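 HEK293H PPARd UAS-bla cells, 5 h pre-incubation, compound + L165041 300 nM final, 17 h 37 C; B/G FRET substrate 2 h RT; then CellTiter-Glo 30 min RT, luminescence.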

Assay [8] in a line: qHTS assay to identify small molecule antagonists of the farnesoid-X-receptor (FXR) signaling pathway - cell viability counter screen (AID 743221; active = well fitted cell-killing curve with a large enough effect in the repeat runs, not every such curve was filed as active; note: potency is the fitted concentration of half-maximal effect; nearly all actives have a fitted effect of over 50% in size). Conditions: FXR-bla HEK293T viability, CellTiter-Glo luminescence, 16 h; series mostly up to 62.6 µM. A digest of the protocol: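 CellTiter-Glo, 30 min RT, luminescence; same wells as the LiveBLAzer FRET read. Cells: FXR-UAS-bla HEK 293T. Treatment: compound with chenodeoxycholic acid 50 uM final, 16 h at 37 C.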

Assay [9] deals with Vitamin D3 receptor (Homo sapiens) (UniProt P11473). The experiment in a line: qHTS assay to identify small molecule agonists of the vitamin D receptor (VDR) signaling pathway (AID 743222). As to conditions: HEK293T VDR-UAS-bla, beta-lactamase FRET ratio, 16 h; series mostly up to 63.5 µM. The procedure, abridged:
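Using LiveBLAzer B/G FRET detection, agonism was scored in VDR-bla cells exposed overnight (16 h, 37C) to DMSO-dissolved compounds; substrate incubation was 2 h at room temperature.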

Assay [10] can be described thus: qHTS assay to identify small molecule agonists of the vitamin D receptor (VDR) signaling pathway - cell viability counter screen (AID 743224; active = well fitted curve in the direction sought with a large enough effect in the repeat runs; an effect the other way counts as inactive or inconclusive). As to conditions: VDR-bla HEK293T viability, CellTiter-Glo luminescence, 16 h; series mostly up to 62.6 µM. A digest of the protocol: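 Counter screen for cytotoxicity: VDR-bla cells at 2,000 cells/well, 16 h compound exposure, then CellTiter-Glo luminescence after the beta-lactamase measurement.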

A short description of assay [11]: qHTS assay to identify small molecule agonists of the farnesoid-X-receptor (FXR) signaling pathway - cell viability counter screen (AID 743218; active = well fitted curve in the direction sought with a large enough effect in the repeat runs; an effect the other way counts as inactive or inconclusive; note: potency is the fitted concentration of half-maximal effect; nearly all actives have a fitted effect of over 45% in size). As to conditions: FXR-bla HEK293T viability, CellTiter-Glo luminescence, 16 h; series mostly up to 62.6 µM. The procedure, abridged:
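Same-well cytotoxicity check on FXR-UAS-bla HEK 293T cells: 5 h attachment, 16 h compound at 37 C, CellTiter-Glo luminescence read at room temperature after 30 min.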

The nature of assay [12]: qHTS assay to identify small molecule antagonists of the vitamin D receptor (VDR) signaling pathway - cell viability counter screen (AID 743225; active = well fitted curve in the direction sought with a large enough effect in the repeat runs; an effect the other way counts as inactive or inconclusive). Conditions: VDR-bla HEK293T viability, CellTiter-Glo luminescence, 16 h; series mostly up to 61 µM. The procedure, abridged:
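Cytotoxicity toward the VDR-bla HEK 293T line was scored by ATP-based CellTiter-Glo luminescence, read in the wells already used for the beta-lactamase readout after 16 h compound treatment under 3 nM 1-alpha,25-dihydroxyvitamin D3 stimulation.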

Inconclusive results are not listed. Active and inactive are the calls of the source. Unless noted, calls come from the whole dose curve.

Sequence of Retinoic acid receptor RXR-alpha (Homo sapiens) (P19793 whole entry, looked up): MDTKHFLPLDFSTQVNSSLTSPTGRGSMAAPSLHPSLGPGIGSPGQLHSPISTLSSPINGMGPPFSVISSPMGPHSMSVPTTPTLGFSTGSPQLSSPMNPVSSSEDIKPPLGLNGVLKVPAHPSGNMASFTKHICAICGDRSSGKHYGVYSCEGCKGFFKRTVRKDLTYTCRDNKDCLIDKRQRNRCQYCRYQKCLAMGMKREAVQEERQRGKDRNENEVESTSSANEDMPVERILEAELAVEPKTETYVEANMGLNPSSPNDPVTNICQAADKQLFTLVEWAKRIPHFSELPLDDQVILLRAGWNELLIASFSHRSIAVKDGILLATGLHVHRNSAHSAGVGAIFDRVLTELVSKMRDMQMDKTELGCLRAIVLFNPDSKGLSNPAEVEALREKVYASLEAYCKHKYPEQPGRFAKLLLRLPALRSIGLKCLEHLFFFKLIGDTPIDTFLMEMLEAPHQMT
Sequence of Vitamin D3 receptor (Homo sapiens) (P11473 whole entry, looked up): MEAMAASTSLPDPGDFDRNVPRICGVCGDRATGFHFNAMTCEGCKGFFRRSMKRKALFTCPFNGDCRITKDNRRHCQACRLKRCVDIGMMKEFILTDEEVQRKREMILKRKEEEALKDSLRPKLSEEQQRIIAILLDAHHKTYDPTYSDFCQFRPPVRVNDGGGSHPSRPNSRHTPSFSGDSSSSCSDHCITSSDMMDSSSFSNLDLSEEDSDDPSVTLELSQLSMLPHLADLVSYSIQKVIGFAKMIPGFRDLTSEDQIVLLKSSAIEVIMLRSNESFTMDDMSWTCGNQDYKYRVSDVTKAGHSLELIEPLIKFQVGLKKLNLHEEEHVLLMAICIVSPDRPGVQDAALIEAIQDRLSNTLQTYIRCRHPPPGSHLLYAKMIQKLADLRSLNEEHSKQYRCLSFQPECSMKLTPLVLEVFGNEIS

For `ClCc1ccccc1CCl`, the Potency was 43.3 µM (active) in [1] and 54.5 µM (active) in assay [2]. The Potency result in [3] and in assay [4] was “inactive” throughout. Moreover, the result in assay [5] was inactive.
For `ClC1=C(Cl)[C@]2(Cl)[C@@H]3[C@@H](Cl)[C@H](Cl)C[C@@H]3[C@@]1(Cl)C2(Cl)Cl`, the Potency entry in [1], in assay [2], in assay [3] and in assay [4] was “inactive” in each case. Also, the outcome in assay [5] was inactive.
`CCc1ccccc1C`: the Potency result in [1], in assay [2], in assay [3] and in assay [4] was “inactive” in each case.
Regarding `Oc1ccccc1Br`, the Potency result in [1], in assay [2], in [3] and in [4] was “inactive” in each case. Besides, the outcome in [5] was inactive.
On to `N#CCc1ccc(Cl)cc1`, for which the Potency result in assay [1], in assay [2], in [3] and in assay [4] was “inactive” in each case. For the same compound, in assay [5], the outcome was inactive.
Take `Oc1ccc(I)cc1`: the Potency entry in assay [1], in assay [2], in [3] and in assay [4] was “inactive” each time. The outcome in assay [5] was inactive.
Turning to `CCOP(=S)(OCC)SCCS(=O)(=O)CC`, the Potency entry in assay [1], in assay [2], in assay [3] and in assay [4] was “inactive” throughout. Moreover, in assay [5], the outcome was inactive.
Regarding `C=CC(=O)N(C)C`, the Potency result in assay [1], in assay [2], in assay [3] and in [4] was “inactive” each time. Besides, the outcome in [5] was inactive.
Turning to `Clc1ccc(-c2ccccc2)cc1`, the Potency entry in assay [1], in assay [2], in [3] and in assay [4] was “inactive” throughout. Also, the result in [5] was inactive.
Take `N#Cc1ccccc1N`: the Potency result in [1], in assay [2], in assay [3] and in assay [4] was “inactive” throughout. In addition, the outcome in assay [5] was inactive.
Consider `Cl/C=C\CCl`, for which the Potency entry in [1], in assay [2], in assay [3] and in assay [4] was “inactive” each time. In addition, the outcome in assay [5] was inactive.
Turning to `C[C@@H](Oc1ccc(Cl)cc1Cl)C(=O)O`, the Potency entry in [1], in [2], in assay [3] and in assay [4] was “inactive” throughout.
On to `CC(C)CBr`, for which the Potency result in assay [1], in assay [2], in [3] and in assay [4] was “inactive” throughout.
For `CCC(C)c1cc(C(C)(C)C)cc(-n2nc3ccccc3n2)c1O` (stereo unspecified), the Potency entry in [1], in [2], in [3] and in [4] was “inactive” in each case.
Take `ClC1=C(Cl)[C@]2(Cl)[C@@H]3[C@@H](Cl)[C@@H](Cl)C[C@@H]3[C@@]1(Cl)C2(Cl)Cl`: the Potency entry in [1], in assay [2], in [3] and in assay [4] was “inactive” throughout.
In the case of `COCC(=O)N(c1c(C)cccc1C)[C@H](C)C(=O)OC`, the Potency result in assay [1], in [2], in assay [3] and in assay [4] was “inactive” in each case.
On to `COC(=O)N(C(=O)N1COC2(C(=O)OC)Cc3cc(Cl)ccc3C2=N1)c1ccc(OC(F)(F)F)cc1` (stereo unspecified), for which, in [2], the Potency was 23.7 µM (active). The Potency result in [3] is “inactive”.
With `Clc1ccc(CSC(Cn2ccnc2)c2ccc(Cl)cc2Cl)cc1` (stereo unspecified), the Potency in assay [6] is 33.5 µM (active); in assay [7], 33.5 µM (active); in assay [8] it was 23.7 µM (active); in assay [10], 29.8 µM (active); in [2], 29.8 µM (active). Moreover, the Potency result in [9] and in [1] was “inactive” throughout.
As for `CC(=[OH+])/C=C(/C)[O-].CC(=[OH+])/C=C(\C)[O-].CC(=[OH+])/C=C(\C)[O-].[Al]`, the Potency result in assay [2], in assay [3] and in assay [4] was “inactive” throughout.
Take `N#C/C=C/c1ccccc1`: the Potency result in assay [2], in assay [3] and in assay [4] was “inactive” each time. In addition, the result in [5] was inactive.
For the compound `O=CC(Br)(Br)Br`, the Potency is 17.3 µM (active) in assay [6]; 48.8 µM (active) in assay [7]; 13.8 µM (active) in assay [11]; 24.5 µM (active) in assay [8]; 17.3 µM (active) in assay [10]; 48.8 µM (active) in [12]. Besides, the results for the Potency in [1] and in assay [4] were 7.67 µM (active) and 7.74 µM (active), respectively. The Potency result in [2] is “inactive”.
Turning to `CC(O)C#N` (stereo unspecified), the Potency result in assay [1], in assay [2] and in assay [3] was “inactive” in each case. The result in assay [5] was inactive.
With `CCOP(=S)(OCC)SCS(=O)(=O)CC`, the Potency entry in [1], in assay [3] and in assay [4] was “inactive” each time. Besides, in assay [5], the outcome was inactive.
Take `Nc1c(Oc2ccccc2)cc(O)c2c1C(=O)c1ccccc1C2=O`: the Potency result in assay [2] and in [3] was “inactive” throughout. Besides, in assay [5], the outcome was inactive.
`CCCCOP(=O)(CCCC)OCCCC`: the Potency entry in [3] and in [4] was “inactive” in each case.
In the case of `CCSC(C)CC1CC(=O)C(/C(CC)=N/OC/C=C/Cl)=C(O)C1` (stereo unspecified), the Potency entry in assay [2], in assay [3] and in assay [4] was “inactive” throughout.
Take `Cc1ccc(C(=O)Cl)cc1`: the Potency result in [1], in [2] and in assay [3] was “inactive” throughout. Also, the result in [5] was inactive.
As to `C=CCOC(N)=O`, the Potency result in assay [2], in assay [3] and in [4] was “inactive” throughout. Further, the result in assay [5] was inactive.
`CC(C)(COCC1CO1)COCC1CO1` (stereo unspecified): the Potency entry in [1], in assay [3] and in assay [4] was “inactive” throughout. In addition, the outcome in [5] was inactive.
On to `Oc1cccc(-c2ccccc2)c1`, for which the Potency entry in assay [1], in assay [2] and in [3] was “inactive” each time. Further, the outcome in [5] was inactive.
